The text below walks through data of PubChem BioAssay.

A short description of assay [1]: rapamycin-like changes in RPL19A-GFP expression – cell-based, S. cerevisiae, multiplex flow cytometry, primary screen (AID 1862; in the data active means percent of DMSO control GFP below about 86%;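 further: lower values mimic rapamycin by blocking the RPL19A rise seen in DMSO cells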). The conditions noted are these: S. cerevisiae RPL19A-GFP strain, flow cytometry fluorescence, 3 h; at 10 µM; stronger effect = lower value.
Assay [2] can be described thus: TOR pathway GLN3 branch reporter MEP2-GFP changes – S. cerevisiae, multiplex flow cytometry, primary screen (AID 1867;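 active means GFP response, as percent of the DMSO control, above the screen-wide mean plus 3 SD, about 139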;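 further: median GFP channel fluorescence of barcode-gated MEP2-GFP cells measured by flow cytometry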). The conditions noted are these: S. cerevisiae MEP2-GFP strain, 3 h, at 10 µM, stronger effect = higher value, 100% means same as DMSO wells.
Assay [3] can be described thus: TOR pathway RTG branch CIT2 reporter changes – S. cerevisiae, GFP fusion, multiplex flow cytometry, primary screen (AID 1870;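 active means percent response above a set limit, the screen-wide mean plus 3 SD, cut at about 130% in these data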;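 further: barcoded CIT2-GFP strain pooled with four other GFP strains with rapamycin as positive control; median GFP fluorescence per well over plate mean of DMSO wells so 100% = DMSO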). The note with it: S. cerevisiae CIT2-GFP expression, 3 h, at 10 µM, stronger effect = higher value.
The nature of assay [4]: TOR pathway LAP4-GFP level changes – S. cerevisiae, multiplex flow cytometry, primary screen (AID 1873;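 active means GFP signal, as percent of the solvent control, above the screen mean plus 3 SD, about 149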). The conditions noted are these: S. cerevisiae LAP4-GFP expression, 3 h, at 10 µM, stronger effect = higher value.
Assay [5] is described as follows: yeast AGP1-GFP level changes, GLN3 branch – cell-based, multiplex flow cytometry, S. cerevisiae, primary screen (AID 1887;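 active means GFP signal above the screen-wide mean plus 3 SD, that is over about 124.5% of the solvent control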;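 further: AGP1-GFP fusion strain of S. cerevisiae within a five-strain barcoded multiplex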). The conditions noted are these: 3 h, at 10 µM, stronger effect = higher value.
Assay [6] is described as follows: reduced mouse 2C T cell binding to pMHC/ICAM-1 vesicles – MLPCN validation set, flow cytometry, LFA-1/ICAM-1 modulator project, pilot screen (AID 2523;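 active means response below a set limit, under 55% cells CD8-positive and vesicle-bound, and CD8 cells' 90th-percentile brightness under 279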;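 on vesicle binding response: mean PE anti-B7-1 fluorescence of CD8+ cells relative to row control; 100% = QL9-loaded vesicles with DMSO vehicle in the same plate row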). The conditions noted are these: 2C mouse CD8+ T cells, at 7 µM, stronger effect = lower value; double positive events: measured here: CD8+/vesicle+ event percentage.
Assay [7] addresses Integrin beta-1 (Homo sapiens) + Integrin alpha-4 (Homo sapiens) (UniProt P13612+P05556). Description: alpha4beta1 integrin LIBS antibody binding reduction – U937 cells, HUTS-21 mAb, flow cytometry, validation set, VLA-4 allosteric modulator project, pilot screen (AID 2674;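 active means inhibition above 50%, about 3 SD of the validation set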;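 further: antibody binding induced by the VLA-4 ligand LDV present at three times its Kd; 0% = LDV ligand with antibody and no compound and 100% = antibody without LDV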). The note with it: HUTS-21 LIBS mAb binding, at 6.7 µM, stronger effect = higher value, binding induced by LDV ligand.

A short description of assay [8]: calorie-restriction mimetic ROS inhibitors, yeast – validation compound set, pilot screen (AID 2706;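 active means superoxide response below 65% of plate, a cut near 3 SD across the whole screen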;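 further: yeast exposed to compound for one week at 30 degrees C before staining; 100% = mean of all compound wells on the same plate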). The note with it: S. cerevisiae aging, superoxide DHE fluorescence; at 10 µM; stronger effect = lower value.
Assay [9] addresses Beta-adrenergic receptor kinase 1 (Homo sapiens) (UniProt P25098). Description: GRK2 binders displacing RNA aptamer, biochemical, validation, human GRK2, bead flow cytometry (AID 488806;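 active means aptamer binding inhibition above 30%, about 3 SD of noise from non-fluorescent compounds; inactive means inhibition at or below 30%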). The note with it: bead-bound GRK2, FAM-aptamer displacement, at 10 µM, stronger effect = higher value.
The target in assay [10] is Beta-2 adrenergic receptor (Homo sapiens) (UniProt P07550). Kind of assay: agonist-induced loss of surface beta2AR – cell-based, FAP fluorogen, flow cytometry, validation set, pilot screen (AID 504459).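 Further: agonist-driven loss of surface beta2AR via internalization measured by FAP dye flow cytometry.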 The conditions noted are these: Am2.2-beta2AR cells, at 10 µM, stronger effect = higher value.
Beta-2 adrenergic receptor (Homo sapiens), sequence (P07550 whole entry, looked up): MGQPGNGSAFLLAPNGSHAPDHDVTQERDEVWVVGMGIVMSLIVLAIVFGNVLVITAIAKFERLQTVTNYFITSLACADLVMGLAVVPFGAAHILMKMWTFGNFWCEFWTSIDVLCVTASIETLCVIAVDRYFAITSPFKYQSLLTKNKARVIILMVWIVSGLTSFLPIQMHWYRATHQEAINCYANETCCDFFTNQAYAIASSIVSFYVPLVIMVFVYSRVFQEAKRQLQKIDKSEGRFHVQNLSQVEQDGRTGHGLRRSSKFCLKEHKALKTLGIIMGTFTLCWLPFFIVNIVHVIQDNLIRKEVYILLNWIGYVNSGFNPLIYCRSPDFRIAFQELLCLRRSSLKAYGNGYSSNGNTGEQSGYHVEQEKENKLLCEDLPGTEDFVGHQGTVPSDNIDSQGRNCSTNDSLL
Assay [11] addresses AP-2 complex subunit beta (Homo sapiens) (UniProt P63010). Kind of assay: beta-arrestin/AP2 interaction blockers – biochemical, validation set, GST-AP2 beads, flow cytometry, pilot screen (AID 504541;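 active means inhibition above 54%, about 3 SD of non-fluorescent compounds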;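 further: AP2 carries R879A mutation and is captured from E. coli lysate; bead-bound FITC arrestin peptide fluorescence measuring arrestin peptide binding to AP2; 0% = DMSO wells and 100% = excess unlabeled arrestin peptide control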). The conditions noted are these: FITC arrestin peptide, at 10 µM, stronger effect = higher value, AP2 beta2 appendage fragment, R879A mutant.
Assay [12] in a line: cytosolic pH regulators acting via V-ATPase – S. cerevisiae, pHLuorin, HTS validation (AID 504600; in the data active means response above about 15%;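 further: plate controls were DMSO for no effect and reference compound for full effect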). The note with it: V-ATPase proton transport, at 10 µM, stronger effect = higher value.
Assay [13] has as its system anti-desmoglein-3 scFv antibody binding to human DSG3. Description: blockers of pathogenic pemphigus antibody–desmoglein-3 binding – biochemical, validation compound set, bead-based, flow cytometry, pilot screen (AID 588368;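 active means binding below the plate cutoff, the plate median minus 3 SD, with a reading above zero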;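 further: signal is the median channel fluorescence of bead-bound GFP antibody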). The conditions noted are these: Protein G beads, DSG3-Fc, scFv-GFP binding, at 10 µM, stronger effect = lower value.
Assay [14] is described as follows: Nile Red efflux blockade in pump-expressing yeast – validation compound set, multiplex, phenotypic, pilot screen (AID 588506;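 active means efflux inhibition above 0.42, the validation set average plus 4 SD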;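 further: Nile Red retained in cells so higher fluorescence means more efflux inhibition; 0 = negative control wells and 1 = enniatin B 25 µM full block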). The conditions noted are these: S. cerevisiae pump-expressing triplex, Nile Red efflux flow cytometry; at 10 µM; stronger effect = higher value; the pumps come from Candida albicans.
Assay [15] addresses ATP-binding cassette sub-family B member 6 (Homo sapiens) (UniProt Q9NP58). Kind of assay: blockers of ABCB6-driven porphyrin uptake – K562-ABCB6 cells, flow cytometry, validation set, pilot screen (AID 588550;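 active means inhibition above the screen-wide mean plus 3 SD, about 51%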;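 further: 0% = DMSO wells and 100% = benzethonium chloride 70 µM positive control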). The conditions noted are these: K562-ABCB6 porphyrin accumulation, 1 h, at 10 µM, stronger effect = higher value.
Assay [16] in a line: AML differentiation inducers, ER-HoxA9 marrow cells – cell-based, GFP/MAC1 double positive, flow cytometry, validation set, primary screen (AID 588685;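 active means differentiation response of at least 50%, scaled between solvent and reference control, from cells with both markers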;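 further: compound exposure lasts four days before antibody staining and flow analysis; 0% = DMSO wells and 100% = 5 µM fulvestrant positive control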). The note with it: stronger effect = higher value, normalized: vehicle 0, fulvestrant 100.

Results filed as inconclusive are left out. Active and inactive are the calls of the source.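 How the source made its calls, unless noted: active means percent response above 42, roughly 3 SD of non-fluorescent test compounds; inactive means the rest.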

Beta-adrenergic receptor kinase 1 (Homo sapiens), sequence (P25098 whole entry, looked up): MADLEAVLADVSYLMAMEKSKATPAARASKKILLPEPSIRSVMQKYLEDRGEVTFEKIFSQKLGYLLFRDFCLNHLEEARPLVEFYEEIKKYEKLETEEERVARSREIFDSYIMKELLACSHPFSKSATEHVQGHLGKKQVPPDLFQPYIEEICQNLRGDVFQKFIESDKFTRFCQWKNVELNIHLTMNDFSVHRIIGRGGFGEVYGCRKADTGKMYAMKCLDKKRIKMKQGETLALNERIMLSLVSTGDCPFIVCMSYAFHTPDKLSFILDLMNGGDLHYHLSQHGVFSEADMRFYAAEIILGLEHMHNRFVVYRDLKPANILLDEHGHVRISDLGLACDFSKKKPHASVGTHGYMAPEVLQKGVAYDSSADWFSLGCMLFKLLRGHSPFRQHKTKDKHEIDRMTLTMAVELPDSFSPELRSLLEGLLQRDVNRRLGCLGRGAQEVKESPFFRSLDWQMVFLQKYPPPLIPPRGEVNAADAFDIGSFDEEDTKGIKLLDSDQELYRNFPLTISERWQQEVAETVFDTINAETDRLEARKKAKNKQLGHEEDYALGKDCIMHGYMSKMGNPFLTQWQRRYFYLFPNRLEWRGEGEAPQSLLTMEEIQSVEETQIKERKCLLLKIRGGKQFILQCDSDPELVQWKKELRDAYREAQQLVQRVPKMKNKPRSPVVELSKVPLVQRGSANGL
AP-2 complex subunit beta (Homo sapiens), sequence (P63010 whole entry, looked up, the tested form may be a part, one chain of several): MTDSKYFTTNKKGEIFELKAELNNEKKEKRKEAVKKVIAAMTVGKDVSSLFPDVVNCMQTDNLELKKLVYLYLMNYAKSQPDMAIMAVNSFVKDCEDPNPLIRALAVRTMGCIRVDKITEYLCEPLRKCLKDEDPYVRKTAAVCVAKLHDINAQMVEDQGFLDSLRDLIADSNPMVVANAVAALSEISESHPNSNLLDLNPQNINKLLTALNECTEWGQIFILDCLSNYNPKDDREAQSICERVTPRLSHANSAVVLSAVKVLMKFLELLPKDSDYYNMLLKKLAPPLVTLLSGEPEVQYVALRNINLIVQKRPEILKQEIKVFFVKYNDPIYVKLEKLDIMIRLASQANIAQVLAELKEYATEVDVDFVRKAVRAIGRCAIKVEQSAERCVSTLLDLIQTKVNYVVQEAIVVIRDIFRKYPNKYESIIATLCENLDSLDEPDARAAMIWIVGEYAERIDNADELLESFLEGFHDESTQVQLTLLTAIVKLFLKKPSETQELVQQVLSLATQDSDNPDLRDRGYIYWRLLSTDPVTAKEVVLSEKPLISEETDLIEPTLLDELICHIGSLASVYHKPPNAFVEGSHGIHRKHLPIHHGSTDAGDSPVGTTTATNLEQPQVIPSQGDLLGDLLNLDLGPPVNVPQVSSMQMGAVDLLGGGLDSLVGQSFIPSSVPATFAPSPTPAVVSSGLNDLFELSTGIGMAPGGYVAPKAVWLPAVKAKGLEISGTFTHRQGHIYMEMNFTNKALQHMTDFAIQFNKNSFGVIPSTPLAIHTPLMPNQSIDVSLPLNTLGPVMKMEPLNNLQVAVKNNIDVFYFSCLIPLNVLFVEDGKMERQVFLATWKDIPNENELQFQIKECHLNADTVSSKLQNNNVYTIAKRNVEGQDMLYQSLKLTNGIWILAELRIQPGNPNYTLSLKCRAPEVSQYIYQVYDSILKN
Integrin beta-1 (Homo sapiens) + Integrin alpha-4 (Homo sapiens), sequence (P05556 whole entry, looked up): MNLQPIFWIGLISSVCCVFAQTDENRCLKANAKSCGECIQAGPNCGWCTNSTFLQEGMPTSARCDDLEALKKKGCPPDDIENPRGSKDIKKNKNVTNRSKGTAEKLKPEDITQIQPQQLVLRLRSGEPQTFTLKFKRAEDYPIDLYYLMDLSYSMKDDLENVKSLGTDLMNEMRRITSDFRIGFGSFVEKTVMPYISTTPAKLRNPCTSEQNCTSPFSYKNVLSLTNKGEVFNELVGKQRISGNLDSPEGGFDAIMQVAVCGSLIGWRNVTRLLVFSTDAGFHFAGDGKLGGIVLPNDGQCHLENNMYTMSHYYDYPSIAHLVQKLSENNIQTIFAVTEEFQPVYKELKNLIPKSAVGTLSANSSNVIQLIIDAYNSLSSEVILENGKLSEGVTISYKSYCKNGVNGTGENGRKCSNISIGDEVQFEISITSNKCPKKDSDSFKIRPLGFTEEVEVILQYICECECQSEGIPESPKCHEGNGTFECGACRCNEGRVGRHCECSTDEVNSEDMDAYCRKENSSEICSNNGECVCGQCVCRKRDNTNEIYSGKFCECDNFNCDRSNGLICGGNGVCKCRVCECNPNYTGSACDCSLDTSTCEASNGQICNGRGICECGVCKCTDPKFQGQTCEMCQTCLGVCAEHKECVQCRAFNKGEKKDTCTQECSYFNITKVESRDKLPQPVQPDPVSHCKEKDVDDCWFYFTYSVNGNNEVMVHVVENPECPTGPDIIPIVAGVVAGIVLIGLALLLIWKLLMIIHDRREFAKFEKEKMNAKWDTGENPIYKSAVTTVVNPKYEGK
Integrin beta-1 (Homo sapiens) + Integrin alpha-4 (Homo sapiens), sequence (P13612 whole entry, looked up): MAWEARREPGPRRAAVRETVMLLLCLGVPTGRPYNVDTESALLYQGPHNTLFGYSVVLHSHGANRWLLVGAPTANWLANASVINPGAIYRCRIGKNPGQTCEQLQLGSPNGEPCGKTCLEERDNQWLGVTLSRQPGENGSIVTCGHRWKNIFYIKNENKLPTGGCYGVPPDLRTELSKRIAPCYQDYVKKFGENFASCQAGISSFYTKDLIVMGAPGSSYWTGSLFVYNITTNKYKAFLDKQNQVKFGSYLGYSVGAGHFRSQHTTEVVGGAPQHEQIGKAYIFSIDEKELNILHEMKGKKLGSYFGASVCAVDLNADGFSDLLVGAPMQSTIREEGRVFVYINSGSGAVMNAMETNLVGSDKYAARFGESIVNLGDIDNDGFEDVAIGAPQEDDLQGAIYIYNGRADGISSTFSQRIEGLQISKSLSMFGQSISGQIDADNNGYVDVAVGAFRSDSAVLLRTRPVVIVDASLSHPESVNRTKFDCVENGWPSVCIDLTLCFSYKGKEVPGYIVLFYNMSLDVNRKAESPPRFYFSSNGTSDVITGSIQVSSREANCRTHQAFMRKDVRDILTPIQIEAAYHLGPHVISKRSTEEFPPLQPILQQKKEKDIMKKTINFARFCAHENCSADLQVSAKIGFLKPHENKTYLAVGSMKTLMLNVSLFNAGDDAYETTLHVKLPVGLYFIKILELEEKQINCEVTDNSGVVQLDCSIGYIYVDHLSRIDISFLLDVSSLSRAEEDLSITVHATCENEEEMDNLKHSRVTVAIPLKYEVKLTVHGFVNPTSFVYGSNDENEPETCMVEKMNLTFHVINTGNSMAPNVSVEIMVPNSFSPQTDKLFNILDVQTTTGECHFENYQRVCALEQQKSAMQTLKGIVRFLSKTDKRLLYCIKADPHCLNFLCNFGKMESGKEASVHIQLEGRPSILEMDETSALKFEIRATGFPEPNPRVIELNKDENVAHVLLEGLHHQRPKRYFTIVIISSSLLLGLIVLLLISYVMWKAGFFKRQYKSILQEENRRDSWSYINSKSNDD
ATP-binding cassette sub-family B member 6 (Homo sapiens), sequence (Q9NP58 whole entry, looked up): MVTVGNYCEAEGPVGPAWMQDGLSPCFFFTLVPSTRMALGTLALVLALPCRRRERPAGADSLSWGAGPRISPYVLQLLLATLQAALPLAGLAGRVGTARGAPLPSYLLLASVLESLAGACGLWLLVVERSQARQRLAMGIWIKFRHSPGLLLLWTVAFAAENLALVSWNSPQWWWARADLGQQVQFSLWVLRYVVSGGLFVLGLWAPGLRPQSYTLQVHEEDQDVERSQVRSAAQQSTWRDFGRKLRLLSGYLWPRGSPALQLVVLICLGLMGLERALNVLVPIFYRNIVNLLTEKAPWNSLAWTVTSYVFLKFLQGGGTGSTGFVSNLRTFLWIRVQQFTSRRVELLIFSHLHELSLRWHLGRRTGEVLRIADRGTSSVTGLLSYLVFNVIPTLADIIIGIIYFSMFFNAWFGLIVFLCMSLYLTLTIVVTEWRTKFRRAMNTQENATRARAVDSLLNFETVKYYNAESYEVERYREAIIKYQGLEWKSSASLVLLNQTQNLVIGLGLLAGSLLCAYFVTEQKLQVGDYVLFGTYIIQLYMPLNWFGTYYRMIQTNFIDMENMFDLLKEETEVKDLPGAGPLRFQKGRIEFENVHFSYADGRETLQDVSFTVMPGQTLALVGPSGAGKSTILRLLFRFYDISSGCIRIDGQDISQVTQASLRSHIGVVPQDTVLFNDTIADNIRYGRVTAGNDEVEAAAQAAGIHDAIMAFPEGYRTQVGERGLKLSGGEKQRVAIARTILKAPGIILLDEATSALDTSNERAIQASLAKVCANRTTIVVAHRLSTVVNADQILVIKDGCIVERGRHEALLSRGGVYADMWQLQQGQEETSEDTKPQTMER

Take `CCSC(SCC)[C@H](O)[C@@H](O)[C@H](O)[C@H](O)CO`: the percent of DMSO control GFP in assay [1] is 95.5% (inactive). Also, the GFP response vs DMSO in [2] is 113% (inactive); in [4] it was 74.8% (inactive). In addition, the percent response of DMSO control in [3] was 107% (inactive). Further, in assay [5], the GFP response, % of DMSO is 93.8% (inactive). The double positive events in assay [6] worked out at 58%. The vesicle binding response in assay [6] was 218% (inactive). Besides, the inhibition is 6.46% (inactive) in assay [7], 4.05% (inactive) in [11] and 6% (inactive) in assay [15]. The superoxide response (% of plate) in assay [8] was 114% (inactive). In addition, in [9], the aptamer binding inhibition is 7% (inactive). For the same compound, the response in [10] was -7.81% (inactive); in [12] it was -1.88% (inactive). Besides, the binding (% of control) in assay [13] was 104% (inactive). Besides, in assay [14], the efflux inhibition (fraction of control) is 0.3 (inactive). Moreover, the differentiation response in [16] was -2.46% (inactive).
On to `CNCCCC1c2ccccc2C=Cc2ccccc21`, for which the percent of DMSO control GFP in [1] is 96.1% (inactive). For the same compound, the values for the GFP response vs DMSO in assay [2] and in assay [4] were 116% (inactive) and 83.1% (inactive), respectively. In addition, the percent response of DMSO control in assay [3] was 108% (inactive). In assay [5], the GFP response, % of DMSO was 97% (inactive). In [6], this compound gave a double positive events of 71.4%. Also, in assay [6], the vesicle binding response is 307% (inactive). Moreover, the inhibition in [7] was 8.4% (inactive); in assay [11], -2.69% (inactive); in assay [15] it was 9% (inactive). Further, the superoxide response (% of plate) in assay [8] is 103% (inactive). In assay [9], the aptamer binding inhibition is -3% (inactive). Besides, the response in [10] was 23.4% (inactive); in assay [12], 0.79% (inactive). In [13], the binding (% of control) is 101% (inactive). In addition, the efflux inhibition (fraction of control) in [14] is 0.16 (inactive). Moreover, the differentiation response in assay [16] was -3.28% (inactive).
Take `Cc1ccc(S(=O)(=O)N[C@@H](Cc2ccccc2)C(=O)CCl)cc1`: in [1], the percent of DMSO control GFP was 99.2% (inactive). Also, the figures for the GFP response vs DMSO in [2] and in assay [4] were 91.8% (inactive) and 108% (inactive), respectively. Further, the percent response of DMSO control in assay [3] was 92.5% (inactive). For the same compound, the GFP response, % of DMSO in [5] is 107% (inactive). Also, in [6], the double positive events was determined as 59.9%. Further, the vesicle binding response in [6] was 101% (inactive). The inhibition is 48.3% (inactive) in assay [7], -2.91% (inactive) in assay [11] and 9% (inactive) in assay [15]. For the same compound, the superoxide response (% of plate) in assay [8] was 100% (inactive). Besides, the aptamer binding inhibition in assay [9] was 8% (inactive). Also, the response in assay [10] was 11.3% (inactive); in [12] it was -3.47% (inactive). Besides, in [13], the binding (% of control) is 99% (inactive). Besides, in assay [14], the efflux inhibition (fraction of control) is 0.04 (inactive). The differentiation response in [16] is -4% (inactive).
Consider `COC(=O)CCC(=O)CN`, for which the percent of DMSO control GFP in assay [1] was 102% (inactive). Also, the GFP response vs DMSO in [2] was 106% (inactive); in assay [4], 118% (inactive). The percent response of DMSO control in assay [3] was 110% (inactive). Further, in assay [5], the GFP response, % of DMSO was 113% (inactive). In assay [6], this compound showed a double positive events of 62.2%. The vesicle binding response in [6] is 148% (inactive). Also, the inhibition was -5.11% (inactive) in [7], 7.22% (inactive) in assay [11] and 5% (inactive) in [15]. Also, the superoxide response (% of plate) in [8] is 94% (inactive). Moreover, in assay [9], the aptamer binding inhibition is -3% (inactive). For the same compound, the response in [10] is 1.35% (inactive); in assay [12] it was -6.15% (inactive). In [13], the binding (% of control) is 102% (inactive). The efflux inhibition (fraction of control) in assay [14] was -0.11 (inactive). In addition, the differentiation response in assay [16] is 7.13% (inactive).
Turning to `Cc1ccc2c(c1)C1CN(C)CCC1N2S(=O)(=O)c1ccc(Oc2ccc([N+](=O)[O-])cc2)cc1` (stereo not given), in assay [1], the percent of DMSO control GFP was 104% (inactive). For the same compound, the GFP response vs DMSO in assay [2] was 103% (inactive); in assay [4], 91.5% (inactive). Also, the percent response of DMSO control in assay [3] is 106% (inactive). The GFP response, % of DMSO in assay [5] is 97% (inactive). In assay [6], this compound registered a double positive events of 56.7%. The vesicle binding response in assay [6] is 153% (inactive). The values for the inhibition in assay [7], in assay [11] and in assay [15] were 2.93% (inactive), -1.46% (inactive) and -4% (inactive), respectively. Also, the superoxide response (% of plate) in assay [8] is 97.8% (inactive). Besides, in assay [9], the aptamer binding inhibition was -7% (inactive). The results for the response in assay [10] and in assay [12] were 25.2% (inactive) and 10.4% (inactive), respectively. Besides, in assay [13], the binding (% of control) was 105% (inactive). Moreover, in assay [14], the efflux inhibition (fraction of control) was 0.085 (inactive). In addition, the differentiation response in assay [16] was -14.8% (inactive).
